# The full list was thinned out, with the strongest signals kept by preference.
# B1: F17dG (Escherichia coli), Q47199 (protein)
# chain: MTNFYKVFLAVFILVCCNISQAAVSFIGSTENDVGPSPGSYSRTHAMDNLPFVYNTGNNIGYQNANVWRISKGFCVGLDGKVDLPVVGSLDGQSIYGLTEEVGLLIWMGDTNYSRGTAMSGNSWENVFSGWCVGANTASTQGLSVRVTPVILKRNSSARYSVQKTSIGSIRMRPYNGSSAGSVQTTVNFSLNPFTLNDTVTSCRLLTPSAVNVSLAAISAGQLPSSGDEVVAGTTSLKLQCDAGVTVWATLTDATTPSNRSDILTLTGASTATGVGLRIYKNTDSTPLKFGPDSPVKGNENQWQLSTGTETSPSVRLYVKYVNTGEGINPGTVNGISTFTFSYQ
# Assays:
# Test in all cases: glycan array binding signal (z-score within array); higher = stronger binding
# Settings in all cases: glycan notation: IUPAC condensed, linker removed
# [1] = target: Fuc(a1-2)Gal(b1-4)GlcNAc
# In short: (§1)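 Columns mapping to the same glycan were averaged after glycan names were converted to IUPAC-condensed notation. The data come from 3228 arrays in the Consortium for Functional Glycomics database, limited to those with an available protein sequence. Binding is reported as a within-array Z-score averaged across arrays of one protein sequence and across linkers.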
# [2] = target: Fuc(a1-2)[Gal(a1-3)]Gal
# In short: as §1
# [3] = target: Fuc(b1-3)GlcNAc
# In short: as §1
# [4] = target: Gal(a1-3)[Gal(a1-4)]Gal(b1-4)GlcNAc
# In short: as §1
# [5] = target: Gal(b1-3)[Neu5Ac(a2-6)]GalNAc
# In short: as §1
# [6] = target: Gal(b1-4)GlcNAc(b1-3)Gal(b1-4)GlcNAc
# In short: as §1
# [7] = target: GlcNAc(b1-3)Gal
# In short: as §1
# [8] = target: GlcNAc(b1-3)Gal(b1-4)Glc
# In short: as §1
# [9] = target: GlcNAc(b1-3)[GlcNAc(b1-6)]Gal(b1-4)GlcNAc
# In short: as §1
# [10] = target: GlcNAc(b1-3)[GlcNAc(b1-6)]GalNAc
# In short: as §1
# [11] = target: GlcNAc(b1-4)[GlcNAc(b1-6)]GalNAc
# In short: as §1
# [12] = target: Neu5Ac(a2-3)Gal(b1-3)GalNAc(b1-3)Gal(a1-4)Gal(b1-4)Glc
# In short: as §1
# [13] = target: Neu5Ac(a2-3)Gal(b1-3)GalNAc(b1-3)Gal(b1-4)GlcNAc
# In short: as §1
# [14] = target: Neu5Ac(a2-3)Gal(b1-4)GlcNAc
# In short: as §1
# [15] = target: Neu5Ac(a2-3)GalNAc
# In short: as §1
binder,measurement,setting,value
B1,glycan array binding signal (z-score),[1],-0.185
same,glycan array binding signal (z-score),[2],-0.276
same,glycan array binding signal (z-score),[3],-0.225
same,glycan array binding signal (z-score),[4],-0.399
same,glycan array binding signal (z-score),[5],-0.194
same,glycan array binding signal (z-score),[6],-0.287
same,glycan array binding signal (z-score),[7],4.56
same,glycan array binding signal (z-score),[8],5.88
same,glycan array binding signal (z-score),[9],5.46
same,glycan array binding signal (z-score),[10],6.17
same,glycan array binding signal (z-score),[11],-0.009
same,glycan array binding signal (z-score),[12],-0.399
same,glycan array binding signal (z-score),[13],-0.204
same,glycan array binding signal (z-score),[14],-0.354
same,glycan array binding signal (z-score),[15],-0.327

# Source: the supplement of paper PMC8728848
